Sfp inh: inhibitors of Bacillus subtilis Sfp phosphopantetheinyl transferase; Biochemical Sfp PPTase activity, qHTS; Potency, µM, for inactives: largest response in the series, negative = inhibition, most hits filed as inhibitors; actives 3.5% (n = 310,000);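 further: the enzyme is Sfp with the accession as filed and its product quenches rhodamine fluorescence; potency means the concentration at half of the fitted maximal effect; 0% = enzyme reaction without inhibitor and -100% = no enzyme wells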
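Fluorescence-quenching assay: 15 nM Sfp-PPTase preincubated 15 min at room temperature with compound, then 5 uM rhodamine-CoA and 12.5 uM BHQ-2-labelled YbbR peptide added. Fluorescence (ex 525/em 598 nm) read at start and after 30 min; difference gives rate.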
CCT chaperon mod: cytosolic chaperonin activity modulation; purified chaperonin ATPase assay, HTRF ADP detection, 30 min; activity change, % (test concentration not listed), hits read low; actives 0.3% (n = 360,000); in the data active means activity change below about -30%
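ATPase activity: ADP formed was measured by HTRF Transcreener (665/615 nm ratio) after 30 min at 37 deg C with 10 uM ATP. Compounds screened at one 76 uM concentration against 40 or 20 nM TRiC in Tris pH 7.4/KCl/MgCl2/DTT buffer.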
VDR inh: inhibitors of human vitamin D receptor | P11473 | VDR-SRC2-3 peptide fluorescence polarization, 2 h | Potency, µM, for inactives: max response, negative = inhibition, most hits filed as inhibitors | actives 0.93% (n = 400,000) | AID 504847; further: potency means the concentration at half of the fitted maximal effect
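Compounds are added to VDR with labelled SRC2-3 coactivator peptide and held 2 h at room temperature. Inhibition of the VDR–peptide interaction is then read as a change in fluorescence polarization.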
PLK1 PBD block: blocks phosphopeptide binding to human PLK1 polo-box domain; P53350; Plk1 PBD binding of FITC phosphopeptide, fluorescence polarization; Potency, µM, for inactives: max response, negative = inhibition, most hits filed as inhibitors; actives 2.8% (n = 360,000); further: potency means the concentration at half of the fitted maximal effect; series mostly up to about 57 µM; nearly all actives have a fitted effect of over 65% in size
Target sequence (P53350 whole entry, looked up, the tested form may be a part): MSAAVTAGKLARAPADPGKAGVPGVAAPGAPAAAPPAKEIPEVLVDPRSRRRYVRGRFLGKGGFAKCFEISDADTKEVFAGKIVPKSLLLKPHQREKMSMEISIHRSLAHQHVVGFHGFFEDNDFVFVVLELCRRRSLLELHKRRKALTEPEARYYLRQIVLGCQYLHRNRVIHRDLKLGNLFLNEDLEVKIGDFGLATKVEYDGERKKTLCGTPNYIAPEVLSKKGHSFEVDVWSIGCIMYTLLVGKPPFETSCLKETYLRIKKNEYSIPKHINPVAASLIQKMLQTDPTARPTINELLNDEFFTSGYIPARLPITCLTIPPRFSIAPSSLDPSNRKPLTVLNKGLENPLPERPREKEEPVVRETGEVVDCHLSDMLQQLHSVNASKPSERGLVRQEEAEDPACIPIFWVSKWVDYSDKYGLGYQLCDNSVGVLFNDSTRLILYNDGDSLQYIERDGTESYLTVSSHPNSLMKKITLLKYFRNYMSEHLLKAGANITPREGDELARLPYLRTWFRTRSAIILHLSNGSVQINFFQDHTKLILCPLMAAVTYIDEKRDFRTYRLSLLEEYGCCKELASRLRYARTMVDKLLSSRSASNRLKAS
G9a inh: G9a (human) methyltransferase inhibition. Q96KQ7. G9a H3K9 monomethylation, AlphaScreen, 2 h. Potency, µM (titrated, usually from 102 µM), inactives show top-dose activity, negative = inhibition, most hits filed as inhibitors. actives 8.8% (n = 350,000). AID 504332; further: potency means the concentration at half of the fitted maximal effect; nearly all actives have a fitted effect of over 75% in size
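Chemiluminescent proximity detection of H3K9 monomethylation, read after 10 min bead incubation in the dark. Reaction: 20 nM G9a, 500 nM biotin-H3K9 peptide, 20 uM SAM cofactor, 2 h, room temperature, following 15 min enzyme-compound preincubation.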
MmCpn inh: blocks the Methanococcus maripaludis chaperonin Mm-Cpn | purified Mm-Cpn ATPase, ADP Transcreener TR-FRET | Potency, µM (series often up to 76.9 µM), for the others: top-dose activity, negative = inhibition, hits mostly inhibitors | actives 0.031% (n = 330,000) | AID 504842; further: potency means the concentration at half of the fitted maximal effect; nearly all actives have a fitted effect of over 80% in size
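Compound-treated chaperonin, 25 nM final, turns over 10 uM ATP at 37°C for 30 min following a 10 min preincubation; ADP generated competes with ADP-d2 for Eu-cryptate antibody, lowering FRET.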
The depositor's hits bear a star; ? = inconclusive; . = not tested or not shown; [ ] = another dose, or the depositor's remark. Shown are actives, neighbours in structure and some others; about 10% of the full set was active somewhere. Unless noted, the call rests on the fitted dose curve; in most records, active means well fitted curve in the direction sought with a large enough effect; inconclusive means small, poorly fitted or top-dose-only effect, or another doubt; inactive means no such curve, though single readings can be large; an effect the other way counts as inactive or inconclusive. Unless noted, on the % scale 0 is the no-effect control and ±100 the full control effect.

SMILES	Sfp inh	CCT chaperon mod	VDR inh	PLK1 PBD block	G9a inh	MmCpn inh
CCN(Cc1ccccc1)S(=O)(=O)c1ccc(C(=O)N(CCCN(C)C)c2nc3c(C)c(C)ccc3s2)cc1	.	1	2%	-5%	35µM*	0%
COCCNC(=O)c1c(C)oc2nc(C)nc(N3CCOCC3)c12	.	.	-8%	.	-3%[59 µM]	.
CNC(=O)COc1ccc(S(=O)(=O)N2CCCC2)cc1	1%	-3	50µM*	5.3µM*	-1%	0%
COc1ccc(/C=C2\SC(=S)N(C(Cc3ccccc3)C(=O)O)C2=O)cc1 (stereo not given)	-42%	-4	-17%	27µM*	25µM*	1%
CCS(=O)(=O)c1ccc(N=Nc2ccc(O)c3ncccc23)c(OC)c1	-6%	-6	-8%	-1%	7.1µM*	1%
COc1ccc(NC(=O)CSc2nnc(-c3ccc(OC)cc3)s2)cc1	.	.	0%	.	-7%[59 µM]	.
CCOc1ccc2nc(NC(=S)NCc3ccccc3)sc2c1	?	-1	?	27µM*	7.1µM*	-5%
COCCNCC(=O)Nc1ccc(OC(F)(F)F)cc1	-16%	-1	-13%	-3%	22µM*	0%
O=C(Nc1nc2n(n1)C(c1ccccc1)C=C(c1ccccc1)N2)c1ccco1 (stereo not given)	56µM*	1	2%	-11%	22µM*	-1%
Cc1ccc(-c2csc(N(CCO)CCCn3c(C(F)(F)F)nc4ccccc43)n2)cc1	-22%	1	-3%	-10%	45µM*	-11%
C=CCn1c(SCC(=O)N2CC(C)OC(C)C2)nnc1-c1ccncc1 (stereo not given)	.	-2	-17%	-14%	7.9µM*	2%
O=C(NC(=S)NCc1ccncc1)c1ccccc1	-1%	-4	3%	-18%	.	0%
Cc1ccc(C(=O)c2c3ccc(C(F)(F)F)cc3[n+]([O-])n2CCC(N)=O)cc1	0%	-2	-18%	-9%	.	-3%
Cc1ccc(CNC(=O)Cn2cc3c(n2)-c2c(oc(C(=O)N4CCOCC4)c2C)CC3)cc1	.	.	11%	.	-5%[59 µM]	.
COc1ccc2c(c1)c(=O)c(S(=O)(=O)c1ccc(Cl)cc1)cn2Cc1cc(C)ccc1C	.	.	2%	.	-11%[59 µM]	.
O=S(=O)(Nc1ccncc1)c1ccccc1	17%	0	2%	-11%	50µM*	1%
C[C@@]1(O)C(O)[C@@H](CO)O[C@H]1n1cnc2c(NC3CCCC3)nc(Cl)nc21 (stereo not given in full)	12%	.	.	.	.	.
COc1ccc(CC(=O)NNC(=S)Nc2ccccc2)cc1Br	8%	-3	6%	-11%	?	-3%
CCOC(=O)c1cccc(NC(=O)Nc2c(C)n(C)n(-c3ccccc3)c2=O)c1	.	.	8%	.	6%[59 µM]	.
CC(=O)Nc1ccc(NS(=O)(=O)c2c(C(=O)N3CCC(C)CC3)c(C)n(C)c2C)cc1	.	.	-4%	.	15%[59 µM]	.
Cc1cc(O)c(C(C)C)cc1N=Cc1ccc([N+](=O)[O-])cc1	.	0	50µM*	-23%	.	.
CCc1nc(Nc2cccc(OC)c2)c2oc3ccccc3c2n1	?	1	6%	2%	8%	-2%
O=[N+]([O-])c1ccc(-[n+]2ccc3ccccc3c2)c([N+](=O)[O-])c1	.	2	79µM*	24µM*	-7%[2.33 µM]	-11%
Cc1ccc(C(O)c2nc3ccccc3n2C(C)C)cc1 (stereo not given)	18%	-2	5%	-14%	-8%[59 µM]	-2%
CC(CCc1ccco1)NC(=O)c1cccc2c1C(=O)N(C1CCCCC1)C2 (stereo not given)	-27%	-1	-20%	-2%	-13%	-29%
SMILES	Sfp inh	CCT chaperon mod	VDR inh	PLK1 PBD block	G9a inh	MmCpn inh
CC(C)c1ccc2oc(=O)cc(CN3CCN(c4ccccc4)CC3)c2c1	-5%	-3	-25%	-3%	-12%[59 µM]	-1%
CC(=O)Nc1ccc(S(=O)(=O)NNC(=O)c2cccc(Cl)c2)cc1	-26%	3	-6%	24µM*	5.6µM*	0%
COc1ccc(N2CCN(C(=O)c3cc(S(=O)(=O)N4CCC(C)CC4)cn3C)CC2)cc1	.	.	8%	.	?	.
CCCn1c(=O)[nH]c(=O)c2c1nc(-c1ccc(OC(F)(F)C(F)C(F)(F)F)cc1)n2CCOC (stereo not given)	-3%	-2	0%	-8%	25µM*	-8%
Cc1cccc(N2CCN(C(=O)Cn3ncc4c3-c3cc(C)ccc3OC4)CC2C)c1 (stereo not given)	.	.	-19%	.	?	.
Cc1cccc(C(=O)NC(=S)NNC(=O)Cc2ccccc2)c1	13%	-1	20%	-10%	7.1µM*	-4%
CCOC(=O)/C(C#N)=C/c1cn(CCC(=O)O)nc1-c1ccccc1	11%	-2	-29%	30µM*	-1%	-1%
O=C(OCC(=O)N1CCN(C(=O)c2ccco2)CC1)c1cc(-c2ccc(Cl)c(Cl)c2Cl)nc2ccccc12	-17%	0	2%	-17%	79µM*	1%
Clc1ccc(CN2CCN(/N=C/c3ccco3)CC2)cc1	3%	0	-18%	-1%	50µM*	-1%
COc1ccc(CCNC(=O)c2cc(S(=O)(=O)N(C)c3ccccc3)ccc2Cl)cc1	19%	-1	?	15µM*	6%[59 µM]	-8%
COc1ccc(C(=O)Cn2c(Br)nc3c2c(=O)n(C)c(=O)n3C)cc1	50µM*	-2	6%	-8%	-1%[59 µM]	2%
COc1cc(/C=C/C(=O)OCC(=O)Nc2ccc(C)c(S(=O)(=O)N3CCCCC3)c2)ccc1O	13%	2	?	7.5µM*	?	0%

Screens deposited in PubChem by National Center for Advancing Translational Sciences (NCATS).
